# Most compounds without a hit are left out; they make up all but 3.9% or so of the library.
# ALR H2O2 inh = inhibitors of human ALR sulfhydryl oxidase, primary screen, biochemical, H2O2 detection, HRP-luminol luminescence, single point; purified ALR, DTT oxidation; 290,000 tested, 3.8% active; inhibition, % (concentration not given with the values); FAD-linked sulfhydryl oxidase ALR (Homo sapiens), P55789;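 active means mean replicate inhibition above about 79%, with every replicate also reaching it, limit read from the data; inconclusive means only one of the two criteria met; inactive means mean below limit and not every replicate reaching it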
# Target sequence (P55789 whole entry, looked up): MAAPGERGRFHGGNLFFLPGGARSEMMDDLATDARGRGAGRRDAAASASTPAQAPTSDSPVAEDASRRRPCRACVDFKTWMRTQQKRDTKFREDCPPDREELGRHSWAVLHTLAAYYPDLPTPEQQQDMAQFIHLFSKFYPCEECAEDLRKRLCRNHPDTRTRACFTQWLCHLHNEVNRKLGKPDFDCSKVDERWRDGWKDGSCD
# NTR1 ag = agonists of human NTR1, primary screen, imaging, U2OS cells, beta-arrestin-GFP, high content | Neurotensin receptor type 1 (Homo sapiens), P30989 | NTR1-U2OS beta-arrestin-GFP spot imaging, agonist mode | activation, % at 20 µM | 330,000 tested, 0.17% active | AID 493036, 2011;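 active means activation at or above 40% of the spot to cytoplasm intensity ratio, with at least 20 cells analyzed; inconclusive means wells under 20 cells, flagged as cytotoxic or low count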;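 further: 0% = DMSO without peptide and 100% = 100 nM NTR1 peptide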
# H9c2 protect = cardioprotection against H2O2-induced cell death, primary screen, uHTS, H9c2 cells, ATPLite luminescence; H9c2 cardiomyocytes, H2O2 injury protection, 2 h; protection from H2O2 cell death, % at 20 µM; 360,000 tested, 0.63% active;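 active means compounds giving at least 50% protection of heart cells from peroxide-induced death in the single-dose screen, raw or plate-pattern-corrected value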;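 further: 0% = DMSO wells with peroxide and 100% = DMSO wells without peroxide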
# SUMO HTRF inh = inhibitors of in vitro SUMOylation cascade, primary screen, biochemical, HTRF, uHTS; inhibition, % at 35 µM; SUMO-conjugating enzyme UBC9 (Homo sapiens), P63279; AID 2006, 2009; 290,000 tested, 0.36% active; HTRF SUMOylation assay, SAE1/SAE2 + UBC9; in the data active means inhibition above about 50%, passing the limit was not always enough; inconclusive means no clear call, values can overlap the other calls
# Target sequence (P63279 whole entry, looked up): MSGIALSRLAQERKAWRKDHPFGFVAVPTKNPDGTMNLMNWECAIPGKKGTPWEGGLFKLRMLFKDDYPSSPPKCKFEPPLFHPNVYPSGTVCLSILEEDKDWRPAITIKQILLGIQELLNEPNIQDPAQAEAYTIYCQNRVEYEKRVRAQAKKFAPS
# * = called active by the depositor; ? = inconclusive; nt = no result shown.
SMILES,ALR H2O2 inh,NTR1 ag,H9c2 protect,SUMO HTRF inh
O=c1c(O)c(-c2cc(O)c(O)c(O)c2)oc2cc(O)cc(O)c12,99*,2,24,nt
Cc1c([N+](=O)[O-])cc(S(=O)(=O)Nc2ccc(-c3ccc(N4CCCC4)nn3)cc2)cc1[N+](=O)[O-],nt,4,-5,nt
O=C(O)/C=C\C(=O)Nc1ccc(N2CCN(c3ccc(Cl)cc3)CC2)cc1,98*,5,-5,12
COc1ccccc1NC(=O)CSc1nc(O)cc(=O)n1C,99*,-1,0,-8
COc1cc(/C=N/N2CCN(c3ccccc3OC)CC2)ccc1O,99*,0,8,6
CC(C)c1cc(NC(=O)c2ccccc2)cc(C(C)C)c1O,50,0,8,1
Cc1cc2c(cc1C)NC(c1c(C)n(C)n(-c3ccccc3)c1=O)C1=C(CC(C)(C)CC1=O)N2 (stereo not given),-28,3,10,9
CC1SC(=S)N(c2ccc(N(C)C)cc2)C1=O (stereo not given),99*,6,0,-10
CC1CCN(CCCNC(=O)c2n[nH]c(=O)c3ccccc23)CC1,-6,-2,72*,8
C=CCOc1ccc2nc(NC(=O)OC)[nH]c2c1,-8,4,7,6
CC(=O)CC(=O)Nc1ccn(-c2ccccc2)n1,82*,-1,-5,8
O=C(O)CN1C(=O)/C(=C\c2ccccc2OCc2ccc(F)cc2)SC1=S,12,2,1,2
Cc1cc(Nc2ccccc2Cl)c2ccccc2n1,nt,2,-8,nt
COc1ccc(CC(NC(C)=O)C(=O)NC2CCN(C(=O)c3ccncc3)CC2)cc1OC (stereo not given),nt,39,3,4
COc1cccc(/C=C2\SC(=S)N(NS(=O)(=O)c3ccc(C)cc3)C2=O)c1OC,91*,0,-5,17
COc1cc2cc3c(N)c(C(=O)NCc4ccco4)sc3nc2cc1OC,3,1,58*,34
O=C(Cc1cccs1)N/N=C/C=C\c1ccccc1[N+](=O)[O-],-4,0,-2,0
Nc1nc2c(nc(SCc3ccccc3Br)n2C2OC(CO)C(O)C2O)c(=O)[nH]1 (stereo not given),86*,0,1,-1
COc1ccc(N2CCN(C(=O)c3ccc4c(c3)OCO4)CC2)cc1,84*,1,1,9
CCCOc1ccccc1N1C(=O)CC(N(O)c2ccccc2)C1=O (stereo not given),97*,2,-1,8
Cc1occc1-c1nnc(SCC(=O)Nc2ccccn2)o1,24,0,2,7
CCN(C(=O)CSc1nc(-c2ccccc2)c(-c2ccccc2)[nH]1)C1CCS(=O)(=O)C1 (stereo not given),99*,0,5,-2
O=C1NCCCC2c3c(cc(Br)c(O)c3Br)OC12N1CCOCC1 (stereo not given),94*,2,1,-5
COCc1cc(C)nc2oc(C(=O)c3ccccc3)c(N)c12,8,3,-11,2
CCOc1ccccc1CNC(=O)CCCC(=O)n1nc(C)c2ccccc21,-4,2,-9,-11
SMILES,ALR H2O2 inh,NTR1 ag,H9c2 protect,SUMO HTRF inh
CCc1nc2c(OCc3ccc(Cl)cc3Cl)cccn2c1N(C)C(=O)C1CC1,nt,nt,17,nt
Cc1cc(C)nc(NS(=O)(=O)c2ccc(NC(=O)c3ccccc3C)cc2)n1,-10,2,4,-11
COc1cc(/C=C2/SC(=S)N(CC(=O)O)C2=O)ccc1OC(=O)c1ccco1,98*,-1,-11,-4
N#CCC(=O)Nc1ccc(C(=O)OCC(=O)NC2CCCCCC2)cc1,nt,0,-9,nt
Cc1cccc(N2CCN(C(=O)CCNS(=O)(=O)c3cccs3)CC2C)c1 (stereo not given),93*,0,3,-5
CC(C)n1c(/C=C/[C@H](O)C[C@H](O)CC(=O)O)c(-c2ccc(F)cc2)c2ccccc21,99*,14,3,nt
COc1ccc(/C(O)=C2\C(=O)C(=O)N(CCN3CCOCC3)C2c2ccccc2OC)cc1 (stereo not given),nt,nt,5,-16
CC(C)C(=O)NC(C)C(c1cccs1)N1CCN(c2ccccc2)CC1 (stereo not given),15,0,-3,-12
O=C(CCc1nc2ccccc2c(=O)[nH]1)NCCN1C(=O)S/C(=C\c2ccc(OC(F)F)cc2)C1=O,nt,nt,69*,nt
COc1cc(/C=C(\C#N)C(=O)c2ccc(O)c(O)c2)cc(I)c1O,99*,-1,62*,nt
CCCNC(=O)/C=C/C(=O)O,-12,0,-6,4
COc1ccc(-c2nc(CSCC(=O)NCCCN3CCCC3=O)c(C)o2)cc1,96*,0,-6,2
COc1cc(NC(=O)CSc2ccccc2)c(C(=O)O)cc1OC,-1,0,18,-4
COC1CCCCC1Nc1cccc(SC)c1 (stereo not given),99*,-1,1,-3
COc1ccc(C2C3=C(CC(C)(C)CC3=O)Nc3cc4c(cc32)OCO4)cc1 (stereo not given),?,4,10,-3
Nc1nc(SCc2ccc(F)cc2)ns1,98*,-1,-3,-1
COc1cc(/C=N/n2nnnc2N)ccc1OC(C)=O,6,0,12,25
O=C(CSc1ncnc2c1oc1ccccc12)Nc1nc2ccccc2s1,96*,-1,-17,-5
Cc1cccc(C(=O)Nc2ccc(O)cc2)c1,99*,12,-3,nt
O=C(CSc1nc2ccccc2s1)NNC(=O)Nc1ccc(Cl)c(Cl)c1,-12,6,-5,-15
COc1ccc(-c2cn[nH]c2-c2ccc(OCC(=O)NN)cc2O)cc1OC,-8,2,-2,21
CCOc1ccc(NC(=O)CSc2nc(NS(=O)(=O)c3ccc(C)cc3)cc(=O)[nH]2)cc1,nt,3,-6,-23
Cc1ccc(S(=O)(=O)N2CCN(CC(=O)Nc3ccccc3Cl)CC2)cc1,nt,2,-2,nt
O=c1cc(CN2CCOCC2)c2ccc(O)c(O)c2o1,99*,1,3,-15
CCCCCCCCNS(=O)(=O)CCNCCCC,nt,nt,-10,nt
Cc1cc(Nc2ccc(Cl)cc2)n(-c2ccccc2)n1,98*,0,-2,6
COc1cc(C(=O)Nc2ccc(N(C)C)cc2)c([N+](=O)[O-])cc1OC,89*,0,-5,-8
CCOC(=O)c1sc(=S)n(Cc2ccccc2)c1N,10,-1,-1,-3
COc1ccc(C(=O)OCC(=O)NCC2CCCO2)cc1 (stereo not given),-3,2,-1,7
COCCn1c(=S)[nH]c2sc3c(c2c1=O)CCC(C)C3 (stereo not given),32,-1,1,-13

# Assay outcomes (PubChem)
